Rows were chosen to be rich in hits. Some 3.1% of all compounds tested hit in one or more screens of this group.
dFosB act-1: activators of mouse delta FosB homodimer | P13346 | purified delta FosB, TAMRA-CDK5 oligo fluorescence polarization; percent of positive-control signal above neutral wells | activation, % at 25 µM | 340,000 tested, 0.99% active | AID 493131;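 active = mean activation above about 17%, with every replicate also reaching it, limit read from the data, passing the limit was not always enough; inconclusive = only one of the two conditions met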
Target sequence (P13346 whole entry, looked up): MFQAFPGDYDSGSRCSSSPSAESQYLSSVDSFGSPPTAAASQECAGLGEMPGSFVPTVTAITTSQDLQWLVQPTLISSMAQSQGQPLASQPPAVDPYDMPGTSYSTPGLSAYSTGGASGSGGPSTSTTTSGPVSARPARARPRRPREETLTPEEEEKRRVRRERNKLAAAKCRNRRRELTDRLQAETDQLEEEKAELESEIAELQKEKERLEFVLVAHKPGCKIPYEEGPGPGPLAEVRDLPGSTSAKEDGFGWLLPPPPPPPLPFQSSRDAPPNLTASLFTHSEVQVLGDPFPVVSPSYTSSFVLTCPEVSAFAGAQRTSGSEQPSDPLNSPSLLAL
MLL AF4-AF9 inh: blocks AF4 peptide binding to human AF9 | P42568 | AlphaScreen, biotin-AF4 peptide binding to FLAG-AF9 | inhibition, % at 10 µM | 350,000 tested, 0.47% active | AID 651704;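 active = every replicate reaching a set inhibition limit, whatever the replicate mean, cut at about 25% in these data; inconclusive = mean inhibition reaches that limit but some replicates miss it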
RAD52 anneal inh: RAD52 (human) annealing inhibition | recombinant RAD52 DNA annealing, FRET fluorescence | 360,000 tested, 0.46% active | inhibition, % at 18.7 µM | AID 651710;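 active = every replicate showing at least 50% inhibition; inconclusive = mean inhibition at least 50% but not in every replicate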
Target sequence (P43351 whole entry, looked up): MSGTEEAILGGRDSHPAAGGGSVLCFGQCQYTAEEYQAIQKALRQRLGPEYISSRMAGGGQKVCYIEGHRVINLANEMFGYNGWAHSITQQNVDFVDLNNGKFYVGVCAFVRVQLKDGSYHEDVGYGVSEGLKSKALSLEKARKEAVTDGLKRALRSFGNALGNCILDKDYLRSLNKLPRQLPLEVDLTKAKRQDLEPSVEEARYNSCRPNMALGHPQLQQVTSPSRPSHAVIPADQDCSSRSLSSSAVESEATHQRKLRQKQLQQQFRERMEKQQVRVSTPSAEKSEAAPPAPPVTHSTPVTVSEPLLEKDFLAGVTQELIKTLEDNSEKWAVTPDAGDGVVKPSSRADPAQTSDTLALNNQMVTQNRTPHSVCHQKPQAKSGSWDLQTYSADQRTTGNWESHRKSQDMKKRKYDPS
DENV2 CPE: DENV2-induced cell death inhibition | DENV2-infected cells, cytopathic effect rescue, plate reader | CPE inhibition, % at 9.99 µM | 350,000 tested, 1.7% active | AID 651640; in the data active = CPE inhibition above about 20%, passing the limit was not always enough; inconclusive = no clear call, values can overlap the other calls; tested in BHK-21 cells
GSIS activator: GLuc luminescence reporter in INS-1E cells, primary screen for activators of glucose-dependent secretion of insulin; activation, % at 16.6 µM; 370,000 tested, 0.61% active; INS-1E GLuc reporter insulin secretion, 2-3 h;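 active = lowest replicate activation of at least 40%, so every replicate reaches that level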
RAD54 inh: RAD54 (human) branch migration inhibition; RAD54 Holliday junction branch migration, FAM/BHQ fluorescence; inhibition, % at 10.4 µM; 360,000 tested, 0.14% active;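 active = mean normalized replicate activity at least 40 and at least half of replicates scoring 40 or more; inconclusive = only one of the two criteria met; inactive = mean below 40 and under half of replicates reaching 40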;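 note: inhibitors cause a drop in the FAM fluorescence signal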
dFosB act-2: delta FosB (mouse) homodimer activation | shares compounds with dFosB act-1 | activation, % at 24.9 µM | 2,400 tested, under 10 active | AID 588690 | purified delta FosB, TAMRA-CDK5 oligo fluorescence polarization; normalised: neutral wells 0, positive control 100;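 active = highest replicate activation at or above 34% and every replicate reaching that threshold; inconclusive = meets only one of the two criteria; inactive = meets neither criterion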;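 note: higher polarization means more probe DNA bound by delta FosB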
Of the large screens only hits and unclear results are named; the others gave an inactive call (follow-up assays come after a bar, where shown).

COc1ccc(CN(C)C[C@H]2Oc3ccc(NS(=O)(=O)c4ccc(C)cc4)cc3C(=O)N([C@H](C)CO)C[C@@H]2C)cc1	none (no result: dFosB act-1)
O=[N+]([O-])c1cccc(-c2cnc3ccccc3n2)c1	none
O=C(CN1C(=O)S/C(=C\c2ccc(Cl)cc2)C1=O)NNC(=O)c1ccccc1O	dFosB act-1 26.0 (no result: MLL AF4-AF9 inh, RAD52 anneal inh, DENV2 CPE, RAD54 inh) | dFosB act-2 inactive
Cc1ccc(S(=O)(=O)N2CCN(C(=O)n3ccnc3)CC2)cc1	none
CCCN(C)C[C@H]1OCCCC[C@H](C)Oc2ccc(NS(=O)(=O)c3c(C)noc3C)cc2C(=O)N([C@@H](C)CO)C[C@@H]1C	none (no result: dFosB act-1)
Cc1cc(NC(=O)CN2C(=O)S/C(=C\c3ccccc3)C2=O)no1	none (no result: RAD54 inh)
O=C(Nc1cc(F)ccc1F)N[C@H]1CC[C@@H](CCNC(=O)c2cnccn2)O[C@@H]1CO	none (no result: dFosB act-1)
COCC(=O)N1[C@H](C(=O)N2CCCCC2)[C@@H](CO)[C@@H]2Cn3c(ccc(C4=CCCCC4)c3=O)[C@@H]21	none (no result: dFosB act-1)
O=C(N/N=C/c1ccncc1)c1ccc(NC(=O)c2ccc(Cl)cc2)cc1	dFosB act-1 65 (no result: RAD54 inh) | dFosB act-2 inactive
O=C(N/N=C/c1ccncc1)c1ccc(NC(=O)c2cccc(Cl)c2)cc1	dFosB act-1 39 (no result: RAD54 inh) | dFosB act-2 inactive
COc1cc(/C=C/C(=O)OCC(=O)NCC(=O)Nc2cccc(C)c2C)ccc1OC(F)F	dFosB act-1 20 | dFosB act-2 inactive
CC(C)c1ccc(NC(=O)C2CC(=O)Nc3nc4ccccc4n32)cc1 (stereo not drawn)	dFosB act-1 81.3 | dFosB act-2 inactive
O=C(N/N=C/c1ccc(OC(=O)c2ccc(Br)cc2)cc1)c1ccncc1	dFosB act-1 90 (no result: RAD54 inh) | dFosB act-2 inactive
CC(/C=C1\SC(=O)N(CC(=O)Nc2cccc(O)c2)C1=O)=C\c1ccccc1	dFosB act-1 24.2 (no result: MLL AF4-AF9 inh, RAD52 anneal inh, DENV2 CPE, RAD54 inh) | dFosB act-2 inactive
O=C(Nc1ccccc1)N1C[C@H]2[C@@H](c3ccccc31)[C@H](CO)N2C(=O)c1ccccn1	none (no result: dFosB act-1)
COc1cccc(Cn2nnc(C(=O)Nc3cc(C)ccc3OC)c2N)c1	none (no result: MLL AF4-AF9 inh, RAD52 anneal inh, DENV2 CPE, GSIS activator)
COC(=O)c1ccc(OCC(=O)Nc2ccsc2C(=O)OC)cc1	dFosB act-1 36 | dFosB act-2 inactive
Cc1c(C(=O)OCC(=O)Nc2ccc(S(N)(=O)=O)cc2)oc2c1ccc1ccccc12	dFosB act-1 29 (no result: DENV2 CPE, RAD54 inh) | dFosB act-2 inactive
Cc1ccc(C(=O)N/C(=C\c2ccccc2)C(=O)OCc2ccccc2)cc1	none (no result: MLL AF4-AF9 inh, RAD52 anneal inh, DENV2 CPE, RAD54 inh)
CCCSc1nc2c(cnn2-c2ccc(F)cc2)c(=O)[nH]1	dFosB act-1 48, DENV2 CPE inconclusive | dFosB act-2 inactive
COc1ccc(/C=C/C(=O)Oc2ccc(/C=N/NC(=O)c3ccncc3)cc2)cc1	dFosB act-1 22 | dFosB act-2 inactive
O=C(COC(=O)c1cc(NS(=O)(=O)c2cccs2)ccc1O)Nc1ccc(F)c(F)c1F	dFosB act-1 22.0 | dFosB act-2 inactive
COc1cc(/C=N\NC(=O)c2ccc(C)nc2)ccc1OC(=O)c1ccc2c(c1)OCO2	dFosB act-1 138.9 (no result: MLL AF4-AF9 inh, RAD52 anneal inh, DENV2 CPE, RAD54 inh) | dFosB act-2 inactive
Cc1ccc(NC(=O)C2CC(=O)n3c(nc4ccccc43)N2)cc1Cl (stereo not drawn)	dFosB act-1 31.3 | dFosB act-2 inactive
C[C@H]1CCCCO[C@@H](CN(C)CC2CCCCC2)[C@@H](C)CN([C@@H](C)CO)C(=O)c2cc(NC(=O)NC3CCCCC3)ccc2O1	none (no result: dFosB act-1, MLL AF4-AF9 inh, RAD52 anneal inh)
Cc1ccc(C)c(N2CCN(C(=O)Cn3c(=O)oc4cc(S(=O)(=O)N5CCCC5)ccc43)CC2)c1	dFosB act-1 35.1 | dFosB act-2 inactive
CCOc1cc(CNc2ccc(N3CCN(C(C)=O)CC3)cc2)cc(Br)c1OC	none (no result: MLL AF4-AF9 inh, RAD52 anneal inh, DENV2 CPE, RAD54 inh)
CCOc1ccc(-n2c(SCC(=O)Nc3cc(C)on3)nc3c([nH]c4ccccc43)c2=O)cc1	dFosB act-1 41 | dFosB act-2 inactive
Cc1c(Cc2ccc3c(c2)OCO3)sc(NC(=O)c2ccccc2)c1C(N)=O	dFosB act-1 38.5 (no result: GSIS activator) | dFosB act-2 inactive
Cc1cc(C)c2c(N)c3ccccc3nc2n1	dFosB act-1 31, RAD54 inh 100 (no result: MLL AF4-AF9 inh, RAD52 anneal inh, DENV2 CPE, GSIS activator) | dFosB act-2 inactive
CCN1CCN(c2ccc(S(=O)(=O)N3CCCCC3)cc2NC(=O)c2cccc(F)c2)CC1	none (no result: RAD54 inh)
C[C@H]1CN([C@@H](C)CO)S(=O)(=O)c2ccc(C3=CCCCC3)cc2O[C@H]1CN(C)C(=O)C1CC1	none (no result: dFosB act-1)
COc1ccc(-c2ccc3n(c2=O)C[C@@H]2[C@@H](CO)[C@H](C(=O)N4CCN(C)CC4)N[C@H]32)cc1	none (no result: dFosB act-1)
Cc1ccc(C(=O)NCC(=O)Nc2ccc(C)c(S(=O)(=O)Nc3ccc(Cl)cc3)c2)s1	dFosB act-1 36 (no result: RAD54 inh) | dFosB act-2 inactive
COCCCNC(=O)Cn1nnc(-c2ccc(NC(=O)c3ccc(F)cc3)cc2)n1	dFosB act-1 35.5 (no result: MLL AF4-AF9 inh, RAD52 anneal inh, DENV2 CPE, GSIS activator) | dFosB act-2 inactive
O=C(NCC[C@H]1CC[C@H](NC(=O)C2CCCCC2)[C@@H](CO)O1)c1cc(Cl)cc(Cl)c1	none (no result: dFosB act-1)
CNC[C@H]1Oc2cc(-c3cncnc3)ccc2S(=O)(=O)N([C@@H](C)CO)C[C@H]1C	none (no result: dFosB act-1, DENV2 CPE)
C[C@H]1CN([C@@H](C)CO)C(=O)c2cc(NC(=O)Nc3ccc(F)cc3)ccc2O[C@H]1CN(C)Cc1ccc(Cl)c(Cl)c1	none (no result: dFosB act-1, GSIS activator)
CCC(C)NC(=O)CN1C(=O)NC2NC(=O)NC21 (stereo not drawn)	none (no result: RAD54 inh)
NS(=O)(=O)c1ccc(NC(=O)c2ccc3c(c2)CCN3S(=O)(=O)c2ccccc2)cc1	dFosB act-1 32 | dFosB act-2 inactive
O=C(Nc1ccc(-c2nnn(CC(=O)N3CCN(C(=O)c4ccco4)CC3)n2)cc1)c1ccc(F)cc1	dFosB act-1 34.8 | dFosB act-2 inactive
CO[C@H]1CN(C)C(=O)c2ccc(NC(=O)C3CCOCC3)cc2OC[C@@H](C)N(C(=O)c2ccccc2)C[C@H]1C	none (no result: dFosB act-1)
CCc1ccc(NC(=O)CCCNC(=O)Cn2cnc3sc(C)c(C)c3c2=O)cc1	dFosB act-1 32 (no result: RAD54 inh) | dFosB act-2 inactive
Cc1ccc(S(=O)(=O)Nc2cccc3c2O[C@@H](CN(C)S(=O)(=O)c2ccc(Cl)cc2)[C@@H](C)CN([C@H](C)CO)C3=O)cc1	none (no result: dFosB act-1, RAD54 inh)
C[C@@H]1CN([C@@H](C)CO)C(=O)c2cc(NC(=O)C3CCCCC3)ccc2O[C@@H]1CN(C)Cc1ccc(Oc2ccccc2)cc1	none (no result: dFosB act-1, MLL AF4-AF9 inh, RAD52 anneal inh, DENV2 CPE, RAD54 inh)
O=C(N=c1ccn(-c2nc3ccccc3nc2NS(=O)(=O)c2ccc(Cl)cc2)cc1)c1cccs1	dFosB act-1 31.4 (no result: RAD54 inh) | dFosB act-2 inactive
OC(CNCc1ccccc1)c1ccccc1 (stereo not drawn)	none (no result: GSIS activator)
CC(C)[C@@H]1CN=C(N)N1C[C@@H]1CCCN1C[C@H](C)N1C[C@@H](Cc2ccccc2)N(CCc2ccc(Cl)c(Cl)c2)C1=N	dFosB act-1 20.0 (no result: MLL AF4-AF9 inh, RAD52 anneal inh, DENV2 CPE, GSIS activator) | dFosB act-2 inactive
C[C@H](O)C#Cc1ccc2c(c1)O[C@H](CN(C)C(=O)c1ccccc1)[C@@H](C)CN([C@H](C)CO)S2(=O)=O	none (no result: dFosB act-1)
C[C@H](CO)N1C[C@H](C)[C@H](CN(C)C(=O)NC2CCCCC2)Oc2c(NS(=O)(=O)c3ccc(F)cc3)cccc2C1=O	none (no result: dFosB act-1)

Screens deposited in PubChem BioAssay by Broad Institute.
